From PubChem BioAssay come the findings set out here.

Experiment [1] can be described thus: small molecules captured by biotinylated probe aFSTL3 – biochemical, small-molecule microarray, fluorescence 635/667, stem cell growth factor project, primary screen (AID 1064).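 Note: measures binding of the biotinylated anti-FSTL3 antibody to printed compounds.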 As to conditions: higher = more signal.
Experiment [2] can be described thus: binders from COS7 lysate, DM2A8 probe, primary screen, torsin A project, cell lysate, small-molecule microarray, fluorescence 635/667 (AID 1065). As to conditions: higher = more signal, COS7 lysate expressing mutant human TOR1A.
Experiment [3] is described as follows: small molecules captured by biotinylated probe aFGF2 – biochemical, small-molecule microarray, fluorescence 635/667, stem cell growth factor project, primary screen (AID 1067).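 Note: measures binding of biotinylated aFGF2 protein to printed compounds on slides; z-score merges feature fluorescence and signal-to-noise across triplicate slides.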 As to conditions: higher = more signal.
Experiment [4] is described as follows: small molecules captured by biotinylated probe aFGF10 – biochemical, small-molecule microarray, fluorescence 635/667, stem cell growth factor project, primary screen (AID 1071).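 Note: score merges 667 nm spot intensity and signal to noise from triplicate slides.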 As to conditions: higher = more signal.
For experiment [5], the target named is Neurogenic locus notch homolog protein 2 (Homo sapiens) (UniProt Q04721). Kind of experiment: small molecules binding Notch2 protein – biochemical, small-molecule microarray, 635 nm fluorescence, stem cell growth factors, primary screen (AID 1073). As to conditions: higher = more signal.
Neurogenic locus notch homolog protein 2 (Homo sapiens), sequence (Q04721 whole entry, looked up, canonical isoform): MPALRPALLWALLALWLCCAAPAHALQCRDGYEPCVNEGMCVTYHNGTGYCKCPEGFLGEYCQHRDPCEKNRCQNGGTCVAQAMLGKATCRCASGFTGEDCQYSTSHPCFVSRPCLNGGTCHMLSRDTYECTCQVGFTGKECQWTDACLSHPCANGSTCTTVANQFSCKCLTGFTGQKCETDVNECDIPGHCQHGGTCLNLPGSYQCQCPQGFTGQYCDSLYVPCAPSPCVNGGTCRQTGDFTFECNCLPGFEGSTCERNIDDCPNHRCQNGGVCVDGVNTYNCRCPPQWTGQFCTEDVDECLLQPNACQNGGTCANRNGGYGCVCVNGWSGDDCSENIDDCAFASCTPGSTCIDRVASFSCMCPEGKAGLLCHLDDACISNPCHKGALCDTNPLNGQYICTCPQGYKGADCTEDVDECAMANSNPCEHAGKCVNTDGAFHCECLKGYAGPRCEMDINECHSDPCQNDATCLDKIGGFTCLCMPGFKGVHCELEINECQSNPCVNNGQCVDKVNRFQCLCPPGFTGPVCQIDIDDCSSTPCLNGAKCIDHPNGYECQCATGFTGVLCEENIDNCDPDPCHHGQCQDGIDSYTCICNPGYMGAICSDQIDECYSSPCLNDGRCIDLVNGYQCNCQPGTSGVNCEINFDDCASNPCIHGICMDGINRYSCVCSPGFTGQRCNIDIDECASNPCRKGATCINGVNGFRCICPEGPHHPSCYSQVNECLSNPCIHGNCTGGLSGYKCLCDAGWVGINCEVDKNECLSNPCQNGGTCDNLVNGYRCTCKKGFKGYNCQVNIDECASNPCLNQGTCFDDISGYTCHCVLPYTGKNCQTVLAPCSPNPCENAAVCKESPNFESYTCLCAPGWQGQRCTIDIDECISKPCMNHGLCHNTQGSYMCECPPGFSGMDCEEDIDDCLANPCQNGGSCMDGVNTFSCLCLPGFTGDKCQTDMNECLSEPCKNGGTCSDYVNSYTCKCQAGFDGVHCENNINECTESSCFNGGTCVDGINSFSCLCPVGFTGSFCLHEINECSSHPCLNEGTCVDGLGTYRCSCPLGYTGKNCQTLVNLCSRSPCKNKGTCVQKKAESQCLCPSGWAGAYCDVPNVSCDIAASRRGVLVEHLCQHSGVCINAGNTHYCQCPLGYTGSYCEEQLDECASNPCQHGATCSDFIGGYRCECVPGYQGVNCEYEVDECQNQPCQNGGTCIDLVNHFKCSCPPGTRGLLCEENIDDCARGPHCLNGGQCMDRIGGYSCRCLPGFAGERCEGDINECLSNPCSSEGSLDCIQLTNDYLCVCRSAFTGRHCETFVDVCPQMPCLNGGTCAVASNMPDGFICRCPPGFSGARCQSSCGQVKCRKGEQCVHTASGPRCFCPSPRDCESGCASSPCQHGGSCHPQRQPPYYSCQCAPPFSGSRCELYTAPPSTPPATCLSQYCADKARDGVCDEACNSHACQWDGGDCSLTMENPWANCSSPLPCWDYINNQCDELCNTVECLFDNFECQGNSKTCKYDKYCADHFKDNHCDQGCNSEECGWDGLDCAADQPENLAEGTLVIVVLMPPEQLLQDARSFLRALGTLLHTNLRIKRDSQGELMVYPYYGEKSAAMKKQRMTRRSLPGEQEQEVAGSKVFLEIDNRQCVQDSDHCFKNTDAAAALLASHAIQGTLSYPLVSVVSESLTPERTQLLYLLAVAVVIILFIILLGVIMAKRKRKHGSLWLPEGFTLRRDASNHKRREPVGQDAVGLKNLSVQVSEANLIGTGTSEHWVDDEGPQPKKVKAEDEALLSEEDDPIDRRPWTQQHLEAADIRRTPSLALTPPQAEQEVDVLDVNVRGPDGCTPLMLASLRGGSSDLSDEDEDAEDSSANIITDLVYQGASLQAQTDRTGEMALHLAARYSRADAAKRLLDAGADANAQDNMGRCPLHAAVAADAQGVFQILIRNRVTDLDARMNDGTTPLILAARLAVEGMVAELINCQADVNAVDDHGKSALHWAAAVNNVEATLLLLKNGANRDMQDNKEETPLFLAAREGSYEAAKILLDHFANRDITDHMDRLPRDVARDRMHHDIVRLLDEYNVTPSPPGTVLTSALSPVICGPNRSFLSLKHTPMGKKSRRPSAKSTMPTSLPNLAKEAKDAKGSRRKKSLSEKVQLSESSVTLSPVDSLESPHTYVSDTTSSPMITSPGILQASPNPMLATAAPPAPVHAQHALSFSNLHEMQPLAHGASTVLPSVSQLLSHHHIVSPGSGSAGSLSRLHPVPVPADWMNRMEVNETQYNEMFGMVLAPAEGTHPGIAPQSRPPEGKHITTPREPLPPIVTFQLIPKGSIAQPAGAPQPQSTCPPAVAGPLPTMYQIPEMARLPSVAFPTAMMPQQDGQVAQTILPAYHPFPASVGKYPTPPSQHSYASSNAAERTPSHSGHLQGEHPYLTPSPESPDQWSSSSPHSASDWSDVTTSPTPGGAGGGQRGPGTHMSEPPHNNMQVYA
Experiment [6] concerns the target Pro-neuregulin-1, membrane-bound isoform (Homo sapiens) (UniProt Q02297). Kind of experiment: small molecules binding neuregulin-1 protein – biochemical, small-molecule microarray, fluorescence 635/667, psychiatric disease protein project, primary screen (AID 1075).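 Note: score combines 667 nm spot fluorescence with signal to noise.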 As to conditions: NRG1 binding, 635 nm fluorescence, higher = more signal.
For experiment [7], the system named is Neuregulin-1 EGF-like domain. In words: small molecules binding NRG1 EGF domain – biochemical, small-molecule microarray, 635 nm fluorescence, primary screen (AID 1081).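 Note: binding of the protein to compounds printed on small-molecule microarray slides.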 As to conditions: higher = more signal.
Experiment [8] is described as follows: FRG1 expression reporter modulators in myotubes – cell-based, C2C12 myotubes, firefly/Renilla luciferase, luminescence, FRG1 inhibition for FSHD, primary screen (AID 1084). As to conditions: FRG1 promoter luciferase, higher = more signal, called active from +8 up or from −8 down.
Experiment [9] is described as follows: small molecules captured by biotinylated probe aFST – biochemical, small-molecule microarray, fluorescence 635/667, stem cell growth factor project, primary screen (AID 1086).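 Note: score merges 667 nm fluorescence with signal-to-noise of each printed compound spot.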 As to conditions: higher = more signal.
Experiment [10] is described as follows: binders of probe aHhip on microarray, primary screen, stem cell growth factor project, biochemical, small-molecule microarray, fluorescence 635/667 (AID 1087).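 Note: score merges spot fluorescence at 667nm with spot signal to noise ratio.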 As to conditions: higher = more signal.
In experiment [11] the test system is PRMT1 (protein arginine N-methyltransferase 1). In words: small molecules binding arginine methyltransferase PRMT1 – biochemical, small-molecule microarray, 635 nm fluorescence, primary screen (AID 1088).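 Note: binding of Prmt1 protein to compounds spotted on small-molecule microarray slides.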 As to conditions: higher = more signal.
Experiment [12] can be described thus: growth effects on S. cerevisiae YJM789 – YJM789 clinical isolate, OD600, 24 h, basal, primary screen (AID 1089).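 Note: growth of clinical yeast isolate S. cerevisiae YJM 789 seeded 1000 cells per well.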 As to conditions: higher = more signal, called active from +8 up or from −8 down.
A short description of experiment [13]: S. pombe growth modifiers, basal conditions – strain 972, OD600, 24 h, no modulator, primary screen (AID 1090).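 Note: basal condition with compound alone and no growth modifier present.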 As to conditions: S. pombe 972 growth, higher = more signal, called active from +8 up or from −8 down.
Experiment [14] is described as follows: budding yeast growth modifiers under rapamycin – strain BY4716, OD600, 96 h, primary screen (AID 1091). As to conditions: S. cerevisiae BY4716 + rapamycin, higher = more signal, called active from +8 up or from −8 down.
Experiment [15] has as its target Torsin-1A-interacting protein 2 (Homo sapiens) (UniProt Q8NFQ8). Kind of experiment: small molecules binding lysate-expressed LULL1 – cell lysate, human LULL1 lysate, 635/667 nm fluorescence, primary screen (AID 1092).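 Note: probe is lysate of COS7 cells overexpressing human LULL1; score merges per-feature 667 nm fluorescence with signal-to-noise.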 As to conditions: small-molecule microarray, hLULL1 lysate binding, 635 nm fluorescence; higher = more signal.
The nature of experiment [16]: optical density change of DRC41 E. coli – strain DRC41, OD650, 24 h, E. coli filamentation project, primary screen (AID 1093).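 Note: MC1000 strain lacking acrAB efflux and sulA so SOS filamentation is blocked.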 As to conditions: E. coli DRC41 growth, higher = more signal, called active from +8 up or from −8 down.
A short description of experiment [17]: fungal growth arrest, C. neoformans – Alamar Blue, cherry-picks, dose response (AID 686998;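 active = falling signal with fitted half-maximal potency no higher than twice the top valid tested dose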). As to conditions: Cryptococcus neoformans growth, 24 h; series mostly up to 35 µM. (In general: Alamar Blue is a resazurin reagent that responds to reducing activity.)
Experiment [18] is described as follows: C. neoformans lysis by adenylate kinase leakage – AK release luminescence, cherry-picks, dose response (AID 687000).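 Note: luminescent detection of adenylate kinase leaking from lysed yeast; 0% = median neutral control signal and 100% = double that signal.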 As to conditions: 4 h, 100% = twice the neutral-control signal; series mostly up to 15 µM.
Experiment [19] can be described thus: viability loss in HepG2 hepatoma cells – cell-based, cherry-picks, set 2, cytotoxicity control, dose response (AID 687002;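 active = a dose-response fit showing signal loss, with half-maximal concentration no higher than twice the top tested dose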). As to conditions: ATP luminescence (CellTiter-Glo), 48 h; series mostly up to 26 µM. Background: ATP-based viability assays read luminescence as a measure of living cells.

For some of these results: Entries with a potency or affinity are not part of this list. Inconclusive results are not listed. Calls of active or inactive are those of the source.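 Rule for the calls, unless noted: active = fitted dose curve reaches 40% lysis signal rise at or below the highest valid concentration tested for that sample; inconclusive = flat fit between 30% and 70%, or poor curve fit; inactive = signal falls, stays flat within 30%, or no crossing.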

Pro-neuregulin-1, membrane-bound isoform (Homo sapiens), sequence (Q02297 whole entry, looked up, the tested form may be a part, canonical isoform): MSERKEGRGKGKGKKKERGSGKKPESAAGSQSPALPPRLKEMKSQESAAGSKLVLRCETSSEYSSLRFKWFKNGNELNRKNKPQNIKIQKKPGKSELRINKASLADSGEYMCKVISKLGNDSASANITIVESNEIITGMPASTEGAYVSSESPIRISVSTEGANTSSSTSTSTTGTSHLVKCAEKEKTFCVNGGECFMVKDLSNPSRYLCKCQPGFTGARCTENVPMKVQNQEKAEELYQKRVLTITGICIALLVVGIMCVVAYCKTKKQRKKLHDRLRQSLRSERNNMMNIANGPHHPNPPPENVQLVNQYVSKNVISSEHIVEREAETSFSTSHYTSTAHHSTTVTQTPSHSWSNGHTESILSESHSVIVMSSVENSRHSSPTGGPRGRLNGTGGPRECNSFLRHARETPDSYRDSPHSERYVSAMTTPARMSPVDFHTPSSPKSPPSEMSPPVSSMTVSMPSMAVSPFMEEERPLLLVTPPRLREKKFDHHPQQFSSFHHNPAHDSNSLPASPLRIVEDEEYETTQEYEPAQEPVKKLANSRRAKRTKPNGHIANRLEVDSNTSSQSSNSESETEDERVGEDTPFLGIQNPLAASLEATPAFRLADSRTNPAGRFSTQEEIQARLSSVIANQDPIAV
Torsin-1A-interacting protein 2 (Homo sapiens), sequence (Q8NFQ8 whole entry, looked up): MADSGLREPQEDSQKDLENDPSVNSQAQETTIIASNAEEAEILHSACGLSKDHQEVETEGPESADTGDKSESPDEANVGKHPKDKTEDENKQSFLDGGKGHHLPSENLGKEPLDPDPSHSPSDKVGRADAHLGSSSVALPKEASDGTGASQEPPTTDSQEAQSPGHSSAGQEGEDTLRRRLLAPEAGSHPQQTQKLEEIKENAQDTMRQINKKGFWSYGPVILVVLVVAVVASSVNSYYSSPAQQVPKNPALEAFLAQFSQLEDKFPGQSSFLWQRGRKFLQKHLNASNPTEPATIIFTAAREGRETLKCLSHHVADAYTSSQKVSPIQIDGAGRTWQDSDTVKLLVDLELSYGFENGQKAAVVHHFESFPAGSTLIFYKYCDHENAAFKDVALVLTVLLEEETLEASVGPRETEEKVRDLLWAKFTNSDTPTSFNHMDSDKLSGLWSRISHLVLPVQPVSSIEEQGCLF

`C=C(COC)/C(=C/C[C@H](OC(C)=O)c1cccc(OCCO)c1)c1cc(C(=O)OC)ccc1OC`: the composite z-score was -0.269 in experiment [1]; 0.952 in experiment [2]; -0.0986 in experiment [3]; 0.318 in experiment [4]; -0.38 in experiment [5]; 0.0557 in experiment [6]. In addition, the composite z-score was 0.691 in experiment [7]; 0.276 in [9]; -0.0296 in experiment [10]; 0.905 in experiment [11]; 0.574 in experiment [15]. In addition, the z-score in [8] was -3.63 (inactive); in [12], -25.1 (active); in [13], -20.5 (active); in [14] it was -4.33 (inactive); in experiment [16], 1.57 (inactive).
Turning to `C=C1C=C(Br)C2(OCCCO2)[C@H]2OC12` (stereo partly drawn), the composite z-score in experiment [1] was -0.199; in experiment [2], 0.249; in experiment [3], -0.128; in experiment [4] it was 0.325; in experiment [5], -0.175; in experiment [6], -0.188. Also, the composite z-score in experiment [7] was -0.221; in experiment [9] it was 0.206; in experiment [10] it was 0.0274; in experiment [11], -0.83; in experiment [15], -0.38. The z-score is 1.04 (inactive) in experiment [8]; -0.23 (inactive) in experiment [12]; -0.54 (inactive) in experiment [13]; 0.405 (inactive) in [14]; 0.294 (inactive) in experiment [16].
On to `CN(C)CCCC[C@@H]1NC(=O)[C@@H]2C[C@H](C(=O)NCCCCCNC(=O)CS)[C@H](c3cccc(OCCO)c3)N2C1=O`, for which the composite z-score was 0.32 in experiment [1]; 0.532 in experiment [2]; -0.101 in experiment [3]; 0.141 in experiment [4]; 0.393 in experiment [5]; 0.267 in experiment [6]. In addition, the composite z-score in experiment [7] was 1.2; in experiment [9] it was 0.19; in [10] it was 0.259; in experiment [11], 1.07; in experiment [15], 0.127. The z-score is 0.37 (inactive) in experiment [8]; -2.64 (inactive) in experiment [12]; -1.81 (inactive) in experiment [13]; -2.15 (inactive) in [14]; 2.1 (inactive) in experiment [16].
`COc1ccc([Si](C)(C)[C@@H]2[C@@H](CC(=O)N3CCC[C@H]3CO)O[C@]3(C(=O)N(Cc4ccc(I)cc4)c4ccccc43)[C@H]2C)cc1`: the composite z-score was 0.035 in [1]; 0.356 in [2]; -0.142 in experiment [3]; 0.254 in [4]; 0.806 in experiment [5]; 0.805 in [6]. Besides, the composite z-score in experiment [7] amounted to 1.22; in experiment [9], 0.357; in [10], 0.281; in experiment [11], 1.56; in experiment [15], 1.53. Also, the z-score in experiment [8] is -1.71 (inactive); in experiment [12], -1.41 (inactive); in experiment [13], -0.398 (inactive); in [14], -0.309 (inactive); in [16], 2.22 (inactive).
Turning to `O=C1O[C@H](c2ccccc2)[C@H](c2ccccc2)N2[C@H]1[C@@H](C(=O)NC[C@H](O)c1ccccc1)[C@]1(C(=O)Nc3ccc(C#CC4(O)CCCCCC4)cc31)[C@H]2c1ccc(O)cc1`, the composite z-score in experiment [1] was 0.0879; in experiment [2] it was 0.705; in experiment [3], -0.0529; in [4] it was 0.676; in experiment [5], 1.47; in experiment [6] it was 1.62. Moreover, the composite z-score amounted to 1.34 in [7]; 0.837 in [9]; 0.131 in experiment [10]; 1.58 in experiment [11]; 1.41 in experiment [15]. The z-score in experiment [8] is -0.0847 (inactive); in experiment [12], -0.307 (inactive); in [13], -1.14 (inactive); in [14], 0.393 (inactive); in [16] it was 1.69 (inactive).
On to `Cc1cccc(-c2ccc([C@@H]3[C@H]4CN(C(=O)c5ccc6c(c5)OCO6)CCCCN4[C@H]3CO)cc2)c1`, for which the compound was called inactive in [17], in [18] and in experiment [19].
With `O=C(NO)[C@]1(Cc2ccccc2)N=C(c2ccc(OCCCO)cc2)O[C@@H]1c1ccccc1`, the composite z-score in experiment [1] was 0.464; in [2] it was 1.2; in [3] it was -0.246; in experiment [4] it was -0.134; in experiment [5], -0.66; in experiment [6] it was 0.545. Besides, the composite z-score in experiment [7] was -0.921; in experiment [9] it was 0.14; in experiment [10], -0.0645; in experiment [11], -0.269; in [15], -0.231. Moreover, the z-score in experiment [8] is -1.62 (inactive); in [12], -4.96 (inactive); in experiment [13], -3.08 (inactive); in experiment [14] it was -1.94 (inactive); in experiment [16] it was 3.42 (inactive).
For the compound `CCOC(=O)C[C@H]1[C@H](OC(=O)c2ccc(-c3ccccc3)cc2)[C@@H](NC(=O)C2CCCCC2)c2cc(OCCCO)ccc2N1C(=O)c1ccc2ccccc2n1`, the composite z-score in [1] was 0.0371; in experiment [2], 0.3; in [3], -0.0788; in experiment [4], 0.361; in [5] it was 0.689; in experiment [6], 0.738. The composite z-score was 0.741 in [7]; 0.483 in experiment [9]; -0.226 in [10]; 1.12 in experiment [11]; 1.72 in [15]. Besides, the z-score in experiment [8] is -0.429 (inactive); in experiment [12], -0.778 (inactive); in experiment [13] it was -1.55 (inactive); in experiment [14], -0.327 (inactive); in [16] it was 2.33 (inactive).
Regarding `COCCOC(=O)N1C(=O)[C@@]2(c3cc(C#CCNC(N)=O)ccc31)[C@H](c1ccccc1OCCO)N1[C@H](c3ccccc3)[C@H](c3ccccc3)OC(=O)[C@H]1[C@@H]2C(=O)Nc1nc2ccccc2s1`, the composite z-score in [1] was 0.171; in experiment [2] it was 1.05; in experiment [3], -0.0893; in [4], 0.158; in experiment [5] it was 0.931; in experiment [6], 0.582. The composite z-score in experiment [7] came out at 0.627; in experiment [9], 0.986; in experiment [10] it was 0.0623; in experiment [11], 1.28; in experiment [15], 1.58. The z-score in experiment [8] is 1.18 (inactive); in [12], 0.314 (inactive); in experiment [13], -0.364 (inactive); in [14], 1.99 (inactive); in experiment [16], 2.67 (inactive).
Consider `C=C(C(=O)CC[C@H](OC(C)=O)c1ccc(CO)o1)C(C)C`, for which the composite z-score was -0.466 in experiment [1]; 0.615 in experiment [2]; -0.189 in [3]; 0.122 in [4]; -1.28 in experiment [5]; -0.116 in [6]. For the same compound, the composite z-score in [7] was 0.388; in [9], -0.393; in experiment [10], 0.0596; in [11] it was 0.966; in experiment [15], 0.468. Also, the z-score in [8] was -0.629 (inactive); in experiment [12], 1.01 (inactive); in experiment [13], -0.344 (inactive); in experiment [14] it was -0.454 (inactive); in experiment [16], 1.44 (inactive).
In the case of `O=c1n(-c2ccccc2)c(=O)n2n1CC(COc1ccccc1)=C1[C@@H](CCc3ccccc3)OB(O)C[C@@H]12`, the composite z-score was -0.62 in experiment [1]; -0.128 in [2]; -0.031 in experiment [3]; 0.96 in experiment [4]; 0.893 in [5]; 0.97 in [6]. For the same compound, the composite z-score in experiment [7] was 0.706; in [9], 0.642; in [10], 0.0524; in [11] it was 1.42; in experiment [15], 1.39. Besides, the z-score was -4.24 (inactive) in experiment [8]; 0.173 (inactive) in experiment [12]; -3.03 (inactive) in experiment [13]; -1.44 (inactive) in experiment [14]; 1.92 (inactive) in [16].
